From PubChem BioAssay (NCI)
This is part of a sample that, as a whole, favours compounds with a hit. Of some 83,000 tested, about 20% had one in any assay.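 Treatment: one concentration, 48 hours, 96-well format. Scoring: percent growth, with anything below 10 considered active.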 Values without a mark were called inactive. Calls of active or inactive are those of the source.

Columns and labels:
Experiment in all cases: NCI-60 one-dose screen, 48 h (100 = growth as untreated, 0 = no growth, -100 = all killed)
Conditions in all cases: 10 µM unless noted
NCI-H23 lung = system: NCI-H23 lung
NCI-H226 lung = system: NCI-H226 lung
NCI-H322M lung = system: NCI-H322M lung
HOP-62 NSCLC = system: HOP-62 NSCLC
NCI-H460 lung = system: NCI-H460 lung
HOP-92 NSCLC = system: HOP-92 NSCLC
NCI-H522 lung = system: NCI-H522 lung
A549/ATCC NSCLC = system: A549/ATCC NSCLC
786-0 renal = system: 786-0 renal
COLO 205 colon = system: COLO 205 colon

Row | Compound | growth (NCI-H23 lung) | growth (NCI-H226 lung) | growth (NCI-H322M lung) | growth (HOP-62 NSCLC) | growth (NCI-H460 lung) | growth (HOP-92 NSCLC) | growth (NCI-H522 lung) | growth (A549/ATCC NSCLC) | growth (786-0 renal) | growth (COLO 205 colon)
1 | Oc1cccc2c1NCCC2 | 13.6% | 32.8% | 38.3% | 25.1% | 5.35% (active) | -16.6% (active) | -2.3% (active) | 12.9% | 26.6% | 38.6%
2 | CCOC(=O)CSc1nc2sc3c(c2c(=O)n1-c1ccccc1)CCCCC3 | 96.2% | 93% | 108% | 97.6% | 110% | 104% | 80.4% | 104% | 109% | 119%
3 | CO[C@H]1CC(c2ccc[nH]2)=N[C@]12O[C@@H](C)C[C@@H]1CCCCCCCc3ccc([nH]3)[C@H]12 | 28.1% | 29.3% | 37.8% | 14.8% | 17% | 10.3% | 20.8% | 11.2% | 11.7% | 7.52% (active)
4 | COc1cccc2cc(N(C)c3nc(C)nc4c3CCC4)ccc12 | 22.4% | 25.8% | 59.1% | 14.7% | 6.85% (active) | 0.483% (active) | -16.9% (active) | 14.8% | 3.77% (active) | -66.4% (active)
5 | O=C(O)COc1ccc(F)cc1 | 96.8% | 105% | 99.6% | 98.7% | 113% | 102% | 93.8% | 99.6% | 102% | 116%
6 | CCOC(=O)c1ccc2c(c1)c1c(C)c3cnccc3c(C)c1n2C | -51.2% (active) | -33.6% (active) | -14.1% (active) | -47.3% (active) | -17.2% (active) | -24.2% (active) | -79.1% (active) | -11.8% (active) | -95.7% (active) | -63.9% (active)
7 | COc1cc2c(c(OC)c1OC)CCC(c1cccc(C(=O)Nc3ccccc3Br)c1)O2 (stereo not given) | 97.2% | 92.3% | 94.9% | 92.3% | 104% | 66.3% | 80.1% | 81.2% | 76.2% | 90.5%
8 | O=C(O)CCCN1C(=O)CSC1=S | 104% | 111% | 100% | 103% | 101% | 103% | 93.3% | 105% | 102% | 120%
9 | Nc1ccc(N)c2c1C(=O)c1cccc([N+](=O)[O-])c1C2=O | -29.1% (active) | 16.6% | 2.12% (active) | 9.73% (active) | -3.34% (active) | 63.3% | 25.6% | 20.8% | 17.4% | 66.3%
10 | COC(=O)CCc1c(/C=C2\N=C(c3ccc[nH]3)C=C2OC)[nH]c(C)c1C(=O)OCc1ccccc1 | 20.4% | 19.6% | 55.9% | -3.97% (active) | 12.4% | -9.37% (active) | -20.3% (active) | 11.9% | -26.2% (active) | 4.96% (active)
11 | CNC1=C(Br)C(=O)c2c(C(=O)OC)c(C)nc(C)c2C1=O | 31.8% | 86.3% | 81.5% | 99.9% | 30.4% | 104% | 64.3% | 58.1% | 102% | 30.9%
12 | O=[N+]([O-])c1ccc(N/N=C\c2cc(Cl)ccc2O)nc1 | 32.7% | 100% | 30.4% | 45.6% | 12.8% | 59.7% | 31.3% | 50.4% | 34% | 50.1%
13 | COC1CC(O)C2=C(CC3C(/C(C)=C\CC=C(C)C)CCC3(C)O2)C1=O (stereo not given) | 97.9% | 101% | 101% | 105% | 104% | 97.5% | 90.1% | 95.2% | 103% | 119%
14 | C#CCOC(=O)C(N)CSSCC(N)C(=O)O (stereo not given) | 103% | 112% | 91.2% | 94.9% | 90.4% | 97.5% | 86.1% | 98.2% | 100% | 104%
15 | O=C(O)/C=C/c1cn(-c2ccccc2)nc1-c1ccc(F)cc1 | 96.2% | 95.1% | 87% | 81.7% | 101% | 84.3% | 98.2% | 82.2% | 96.1% | 104%
16 | CCCCN(CCC#N)C(N)=O | 115% | 103% | 107% | 105% | 108% | 97.2% | 105% | 109% | 92% | 120%
17 | O=C(CN1C(=O)c2ccccc2S1(=O)=O)Nc1nc(-c2cc3ccccc3oc2=O)cs1 | 110% | 94.4% | 97.3% | 105% | 105% | 96.4% | 92.2% | 104% | 91.8% | 117%
18 | Cc1cc2nc(C(Cl)Cl)nc(-c3ccccc3)n2n1 | 33.6% | 90.7% | 10.9% | 31.9% | -50% (active) | 72.9% | 72.4% | 4.73% (active) | 92.4% | 1.99% (active)
19 | CSc1nc(N)c2c(n1)NC(c1ccccc1)C1CCc3ccccc3C1=N2 (stereo not given) | 39.4% | 77.6% | 112% | 64.4% | 57.3% | 51.2% | 45.9% | 72.2% | 69.2% | 78.6%
20 | COc1cccc2cc(N(C)c3ncnc4ccccc34)ccc12 | 15.5% | 46.2% | 48% | 23.3% | 4.58% (active) | 28.1% | -9.69% (active) | 13.5% | 29.5% | -13.8% (active)
21 | O=C1/C(=C/c2ccccc2)COc2ccc(O)cc21 | 97.2% | 104% | 99.3% | 104% | 103% | 93.7% | 73.5% | 90.5% | 86.9% | 93.2%

Row | Compound | growth (NCI-H23 lung) | growth (NCI-H226 lung) | growth (NCI-H322M lung) | growth (HOP-62 NSCLC) | growth (NCI-H460 lung) | growth (HOP-92 NSCLC) | growth (NCI-H522 lung) | growth (A549/ATCC NSCLC) | growth (786-0 renal) | growth (COLO 205 colon)
22 | C=CCOC(=O)C1=C(C)N(CC)C(=O)N(CC)C1c1c(Cl)n(C)c2ccccc12 (stereo not given) | 78.7% | 95.1% | 74.4% | 84.1% | 88.1% | 21.6% | 84.8% | 63.7% | 91.9% | 96.9%
23 | Cc1c2ccncc2c(C)c2c1c1ccccc1n2CCCCCC(=O)O | 84.7% | 75.6% | 96.1% | 83% | 97.1% | 80.6% | 101% | 89.8% | 103% | 109%
24 | COC(=O)c1c(C)nc(C)c2c1C(=O)C(Br)=C(NCCN1CCOCC1)C2=O | 89% | 107% | 96.2% | 133% | 88.6% | 118% | 102% | 98.6% | 101% | 56.5%
25 | c1ccc(Cn2cc3c(c2)-c2nc(Nc4ccccc4)ncc2CC3)cc1 | 71.7% [100 µM] | 87.1% [100 µM] | 78.2% [100 µM] | 85.8% [100 µM] | 82.7% [100 µM] | 50.4% [100 µM] | 80% [100 µM] | 81.9% [100 µM] | 97.3% [100 µM] | 106% [100 µM]
26 | C#C[C@]1(O)CC[C@H]2[C@@H]3CC=C4c5sc(-c6ccccc6)nc5CC[C@]4(C)[C@H]3CC[C@@]21C | 84.1% | 99.6% | 86.7% | 99.5% | 75.5% | 77% | 77.9% | 101% | 42.9% | 116%
27 | O=C(/C=C/c1ccco1)c1ccc(Nc2ccnc3cc(Cl)ccc23)cc1 | 82.1% | 111% | 39.3% | 104% | 36% | 41.5% | 81.9% | 62% | 76.6% | 90.4%
28 | O=C(Nc1ncc(Cc2ccccc2)s1)c1cc(-c2ccccc2)nc2ccccc12 | 89.3% | 89.3% | 99.1% | 94.1% | 101% | 84.1% | 87.6% | 98.2% | 105% | 100%
29 | CCCCC1=C(Br)C(=O)c2ncccc2C1=O | 95% | 97.8% | 100% | 91.3% | 105% | 46.2% | 74.3% | 94.8% | 93.3% | -6.16% (active)
30 | Cc1cc2c(c(C)n1)CN(C(=O)Nc1nc(-c3cncs3)ccc1N)C2 | 104% | 107% | 97.8% | 99.6% | 106% | 90.1% | 87.5% | 111% | 102% | 110%
31 | Cc1cc(=O)oc2cc(Oc3nc(-c4ccccc4)cn4c(-c5ccccc5)cnc34)ccc12 | 62.4% | 44.6% | 86% | 68.7% | 64% | 22.4% | 47.1% | 56.1% | 67.3% | 70.5%
32 | CCN=c1sc2c(n1NC(=O)c1cc3ccc1CCc1ccc(cc1)CC3)C(=O)c1ccccc1C2=O | -32.1% (active) | 73% | 80.5% | -58.6% (active) | 9.62% (active) | -9.79% (active) | -34.8% (active) | -38.8% (active) | -90.4% (active) | 42.6%
33 | CC1=NC(=S)NC(c2ccccc2)/C1=C1/CC(c2ccccc2O)NN1 (stereo not given) | 92.5% | 97% | 101% | 92.7% | 104% | 84.5% | 96.3% | 100% | 100% | 105%
34 | COC12C=C/C(=C(/C(=O)OCc3ccccn3)C(=O)CCCCCCCCC3(OC)C=C/C(=C(/C(=O)OCc4ccccn4)C(=O)CCCCCCCC1)O3)O2 | -37.4% (active) | -69.4% (active) | -60% (active) | 20% | -15.5% (active) | -59% (active) | -12.9% (active) | 9.81% (active) | -72.5% (active) | -15.6% (active)
35 | COc1cc(/C=C2\CN(S(=O)(=O)c3ccc(C)cc3)C/C(=C\c3cc(CN4CCCC4)c(O)c(OC)c3)C2=O)cc(CN2CCCC2)c1O | -53.5% (active) | 31.9% | 10.8% | 4.13% (active) | -67.4% (active) | -16.7% (active) | -36.2% (active) | 21.2% | -74.7% (active) | -49.4% (active)
36 | CCCCCN(CCCCC)CC(O)c1c(Cl)ccc2ccccc12 (stereo not given) | 54.1% | 70.4% | 71.2% | 80.5% | 66.5% | 68.1% | 79% | 67.6% | 71.7% | 72.9%
37 | NC(=N\N=C/c1ccc(Cl)cc1Cl)/C(N)=N\N=C/c1ccc(Cl)cc1Cl | 87.1% | 62.8% | 41% | 83% | 20.7% | 43.8% | 79.8% | 62.5% | 3.29% (active) | 71.6%
38 | Cn1cc(-c2csc(-c3cn(CCO)c4ccc(F)cc34)n2)c2cccnc21 | 74.1% | 76% | 79.1% | 52.6% | 27% | 64.8% | 10% | 49.8% | 73.3% | 46%
39 | O=C1c2cccnc2C(=O)c2c1c(C(=O)OCCCN1CCOCC1)c1ccccn21 | -32.1% (active) | -6.42% (active) | -51.5% (active) | -25.6% (active) | -60% (active) | -20.6% (active) | -75.1% (active) | -25% (active) | -18.4% (active) | -75.8% (active)
40 | Cc1cc2c(C(C)C)c(O)c(O)c(/C=N/O)c2c(O)c1-c1c(C)cc2c(C(C)C)c(O)c(O)c(/C=N/O)c2c1O | 27.3% | 33.2% | 35.9% | 11.8% | 2.59% (active) | 8.85% (active) | -25.7% (active) | 4.66% (active) | 22.2% | 2.49% (active)
41 | CCOC(=O)C1=C(c2ccccc2)N=C2N(c3ccccc3)N=C(C(C)=O)N2C1c1ccc(Br)cc1 (stereo not given) | 94.3% | 96.1% | 95.3% | 103% | 98% | 89.5% | 95.3% | 91.2% | 100% | 124%
42 | Cc1cc(N2CCOCC2)nc(N(CCCNc2ccnc3cc(Cl)ccc23)Cc2ccc3c(c2)OCO3)n1 | 13.5% | 13.8% | 21.4% | -17.6% (active) | -11.5% (active) | -25.8% (active) | -66.4% (active) | 2.51% (active) | -79% (active) | -58.5% (active)
